Over roughly 33,000 sequences, “e-score” has its median near -0.038; the highest 2% begin near 0.33. The full list was thinned out, with the highest values kept by preference.

For the assay, the target named is T1, GST-Rok-C97-191 (Bacillus subtilis subsp. subtilis str. …, UniProt O34857 97-191).
T1 sequence: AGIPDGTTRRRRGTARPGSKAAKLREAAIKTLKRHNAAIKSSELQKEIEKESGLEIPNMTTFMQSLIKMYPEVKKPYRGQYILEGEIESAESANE
The experiment in a line: protein binding microarray; Rok is a gene silencer of Bacillus subtilis; high values mean tight binding. As to conditions: protein: recombinant; tags: GST (pTH5325, pDEST15-Magic modified); dsDNA, one strand shown. An outline of the steps:
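Each has a 25-mer constant primer and a 35-mer variable part from a de Bruijn sequence of order 10, covering every non-palindromic 8-mer at least 32 times (palindromic 16). Preference for each 8-mer is given as a rank-based, unitless enrichment score (E-score). Its range runs from 0.5 (most favored) to −0.5 (most disfavored).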
On to TTAGAAAA, for which the binding signal is 0.263 E-score.

Consider CTGGCCCC, for which the binding signal is -0.197 E-score.

In the case of CAGGCGAC, the binding signal was determined as -0.00727 E-score.

With ATTTTCCC, the binding signal turned out to be -0.00582 E-score.

Take AATAGATA: the binding signal was 0.32 E-score.

In the case of CGGTCCAG, the binding signal was -0.196 E-score.

On to AGATGTAT, for which the binding signal was found to be 0.264 E-score.

Take GATGAAGC: the binding signal worked out at 0.0229 E-score.

For the sequence AGTAAAGA, the binding signal came to 0.0717 E-score.

As for TATACAAA, the binding signal amounted to 0.347 E-score.

On to CGGCACTC, for which the binding signal turned out to be -0.0669 E-score.

For the sequence AGATATAA, the binding signal came out at 0.282 E-score.

On to CATCTAAA, for which the binding signal was determined as 0.111 E-score.

With ATGTAATA, the binding signal worked out at 0.32 E-score.

For TCTAGAAA, the binding signal came to 0.205 E-score.

Consider ATAATATG, for which the binding signal is 0.244 E-score.

Take AAGTACAA: the binding signal amounted to 0.349 E-score.

As to CTGCAGGC, the binding signal came out at -0.199 E-score.

Consider AGTAACTC, for which the binding signal was 0.0388 E-score.

ACTATTAA: the binding signal worked out at 0.302 E-score.

With GAACTAGC, the binding signal is 0.205 E-score.

With CTGTCCCA, the binding signal was -0.0317 E-score.

TGAGGCAA: the binding signal came out at -0.148 E-score.

ATTAGTAA: the binding signal was determined as 0.303 E-score.

As to AGCATAAA, the binding signal was determined as 0.179 E-score.

For GAAATTAC, the binding signal is 0.359 E-score.

For the sequence AGTAACTA, the binding signal is 0.436 E-score.

As to GCTATCGA, the binding signal was 0.102 E-score.

Regarding AGAATGCA, the binding signal is 0.038 E-score.

For the sequence ACCCACGT, the binding signal was -0.188 E-score.

As for AGTACTTG, the binding signal came out at 0.296 E-score.

As for GGATATAC, the binding signal came out at 0.288 E-score.

For the sequence AATATAAA, the binding signal turned out to be 0.361 E-score.

For the sequence AACTAGAT, the binding signal was 0.388 E-score.

Consider CTATAATA, for which the binding signal turned out to be 0.34 E-score.

Turning to ATAAAGGC, the binding signal was 0.052 E-score.

Take CTTGTATA: the binding signal was 0.18 E-score.

Regarding ATGTACAT, the binding signal is 0.377 E-score.

In the case of GGCAGTTA, the binding signal was found to be 0.0872 E-score.

With ACCCATGC, the binding signal was found to be -0.182 E-score.

Turning to CTGCTCCA, the binding signal is -0.00585 E-score.

ATAGAAAT: the binding signal amounted to 0.381 E-score.

Take AAGATACA: the binding signal stood at 0.151 E-score.

On to ATGAAAGC, for which the binding signal is -0.0998 E-score.

For ATCTAAAC, the binding signal was 0.0603 E-score.

For GTGGCAAA, the binding signal was found to be 0.0701 E-score.

Consider CATTGATA, for which the binding signal was 0.26 E-score.

As for GTAATTAA, the binding signal was 0.213 E-score.

In the case of CTACATAA, the binding signal was 0.203 E-score.

Consider ACCTAGAA, for which the binding signal was found to be 0.142 E-score.

Turning to CATTGTAC, the binding signal was 0.109 E-score.

As for AAACGTTA, the binding signal turned out to be 0.0818 E-score.

For AATATATT, the binding signal was determined as 0.417 E-score.

On to ACTACTAG, for which the binding signal amounted to 0.361 E-score.

Take TAATGTAA: the binding signal was found to be 0.357 E-score.

In the case of ATCGTTTG, the binding signal worked out at -0.0549 E-score.

As to TCTACTAA, the binding signal worked out at 0.342 E-score.

For AACTAGCG, the binding signal came to 0.256 E-score.

GAACTACA: the binding signal was 0.252 E-score.

Consider CTTTGCTC, for which the binding signal is -0.124 E-score.

As for CTAATTTA, the binding signal is 0.305 E-score.

For ATAATTAT, the binding signal is 0.137 E-score.

In the case of AAAGTTCT, the binding signal came out at 0.145 E-score.

For the sequence CTCTACAA, the binding signal stood at 0.00826 E-score.

Take CTTTGCGC: the binding signal was -0.101 E-score.

Take GGTTCCGA: the binding signal was 0.0637 E-score.

On to ATAAACTC, for which the binding signal is 0.173 E-score.

Consider ATCTAGTA, for which the binding signal was found to be 0.31 E-score.

As to AGTAATTC, the binding signal came to 0.273 E-score.

AATAGGGT: the binding signal was 0.0409 E-score.

Take AACTATCT: the binding signal is 0.294 E-score.

Regarding CGAATGAG, the binding signal is -0.0259 E-score.

As to GTCATCAA, the binding signal was -0.132 E-score.

For ACTACGAC, the binding signal is 0.0766 E-score.

For the sequence CGATGTCA, the binding signal turned out to be -0.131 E-score.

As to TCCTAAAA, the binding signal stood at 0.103 E-score.

Turning to CCAATTAG, the binding signal is -0.111 E-score.

In the case of CCTTCAAC, the binding signal worked out at -0.0251 E-score.

Regarding CGTACGTA, the binding signal is 0.05 E-score.

Consider CTAACTCC, for which the binding signal is -0.00723 E-score.

In the case of CGAACTAA, the binding signal is 0.135 E-score.

On to AAGATAAT, for which the binding signal worked out at 0.339 E-score.

With CTCTACGA, the binding signal is 0.107 E-score.

Take ATTTTCCG: the binding signal came to 0.329 E-score.

Take AGTACTCA: the binding signal is -0.0984 E-score.

Turning to TAACTAAA, the binding signal is 0.23 E-score.

On to ATTACCTC, for which the binding signal was determined as 0.136 E-score.

For AATAGTGT, the binding signal stood at 0.242 E-score.

For CCTTATTA, the binding signal was determined as 0.0213 E-score.

In the case of CAATGAAA, the binding signal came out at -0.098 E-score.

As to ACTAATTC, the binding signal was 0.373 E-score.

Regarding GAATAGAA, the binding signal is 0.209 E-score.

With ATGTATAC, the binding signal was found to be 0.308 E-score.

With GTATAAAC, the binding signal worked out at 0.137 E-score.

For the sequence GTTAATGA, the binding signal is 0.082 E-score.

Take CTAGATTA: the binding signal came to 0.312 E-score.

With ATAGTATA, the binding signal amounted to 0.334 E-score.

With TATGTACA, the binding signal worked out at 0.345 E-score.

AAGCGGAC: the binding signal was -0.0303 E-score.

Turning to AAGATAAA, the binding signal was 0.314 E-score.

For the sequence AAATTATA, the binding signal was 0.389 E-score.

On to CAGTTATG, for which the binding signal was 0.0833 E-score.

Take ATCCCGTC: the binding signal is -0.181 E-score.

On to ACATATGT, for which the binding signal is 0.4 E-score.

Turning to ACTATACT, the binding signal came out at 0.0926 E-score.

For the sequence ATATACAG, the binding signal was found to be 0.317 E-score.

AAACTAAT: the binding signal is 0.36 E-score.

As for GGGTAATA, the binding signal was 0.272 E-score.

As for ACTAGAAG, the binding signal worked out at 0.199 E-score.

On to CTCTATAA, for which the binding signal was found to be 0.0363 E-score.

As for GCTACTAC, the binding signal is 0.264 E-score.

Take ACGGTTAT: the binding signal is 0.165 E-score.

As to ATATACAT, the binding signal was 0.288 E-score.

Consider AGCTATTA, for which the binding signal is 0.315 E-score.

Consider ATAGTTCG, for which the binding signal worked out at 0.354 E-score.

For CTACATAG, the binding signal was 0.152 E-score.

As to TAACGTTA, the binding signal turned out to be 0.339 E-score.

With CCTAGGTA, the binding signal was 0.144 E-score.

Consider AACCGATA, for which the binding signal was found to be 0.108 E-score.

Regarding CGCCGTTC, the binding signal came to -0.164 E-score.

AACGTCGC: the binding signal turned out to be 0.0434 E-score.

Consider CGAAGGAG, for which the binding signal is -0.0169 E-score.

Regarding ACTAGTAG, the binding signal was 0.404 E-score.

Turning to GCAATCTA, the binding signal was 0.307 E-score.

As to CGTTATCC, the binding signal was -0.0591 E-score.

As to ATGTGCCA, the binding signal was -0.163 E-score.

In the case of CTAGTTTC, the binding signal is 0.422 E-score.

As to ATTTTTCG, the binding signal is 0.181 E-score.

CAATTGTG: the binding signal is 0.0188 E-score.

On to CCTGTCCC, for which the binding signal is 0.0167 E-score.

On to CGCTTTCC, for which the binding signal is -0.13 E-score.

In the case of CTAGTTTA, the binding signal was determined as 0.378 E-score.

As for CCAGTAGA, the binding signal was found to be 0.176 E-score.

Regarding CTAGACCA, the binding signal was -0.196 E-score.

On to TTACTGAA, for which the binding signal came to 0.144 E-score.

With ATATATTA, the binding signal was found to be 0.447 E-score.

As to AGAATATA, the binding signal came to 0.231 E-score.

With CAAAACTA, the binding signal came out at 0.401 E-score.

Consider CATGACTC, for which the binding signal was 0.0199 E-score.

Regarding AAAGTAGA, the binding signal was 0.298 E-score.

As for AGCCAACC, the binding signal came to -0.074 E-score.

Consider ATAGTTTA, for which the binding signal came out at 0.354 E-score.

On to AATAATAG, for which the binding signal came out at 0.405 E-score.

Take AAATTTGA: the binding signal turned out to be 0.0368 E-score.

Take GATAGAAC: the binding signal amounted to 0.289 E-score.

GTAGTTTA: the binding signal came to 0.423 E-score.

Take CGCTAATA: the binding signal was determined as 0.286 E-score.

Regarding CCCTTGAC, the binding signal was -0.132 E-score.

Consider CCGTTTAA, for which the binding signal worked out at -0.0736 E-score.

As for AAAATACC, the binding signal is 0.357 E-score.

Take AACTTATC: the binding signal turned out to be 0.168 E-score.

Regarding AATTGGTC, the binding signal stood at -0.0353 E-score.

As for GAATAAAC, the binding signal came out at 0.0598 E-score.

GCTAGATA: the binding signal is 0.288 E-score.

For the sequence CTAACTAA, the binding signal was determined as 0.288 E-score.

GTGCTATA: the binding signal turned out to be 0.202 E-score.

In the case of CGAGCAAG, the binding signal was -0.0658 E-score.

On to CAATAAAA, for which the binding signal came to 0.239 E-score.

In the case of AGTGTACA, the binding signal amounted to 0.141 E-score.

In the case of GAAAACTC, the binding signal is -0.0271 E-score.

As for GGCTAGTA, the binding signal was 0.115 E-score.

With ATAAACTA, the binding signal is 0.359 E-score.

For the sequence AGCTAGTA, the binding signal is 0.336 E-score.

Consider AAAGTACA, for which the binding signal came out at 0.366 E-score.

CAACCTAC: the binding signal is 0.263 E-score.

For the sequence ACGTACGG, the binding signal is 0.0152 E-score.

CTCGAAAC: the binding signal was 0.104 E-score.

GTAATGTA: the binding signal was 0.339 E-score.

As to AGTAGAAA, the binding signal turned out to be 0.448 E-score.

Consider GGTAGTGA, for which the binding signal is 0.144 E-score.

On to CAATTTAC, for which the binding signal worked out at 0.357 E-score.

Turning to CACTACTA, the binding signal was 0.344 E-score.

For the sequence ATTATTAC, the binding signal came out at 0.387 E-score.

With GGAATGGA, the binding signal is -0.114 E-score.

The record behind these values is article PMC6212790, “How bacterial xenogeneic silencer rok distinguishes foreign from self DNA in its resident genome”.
